Many of the other results were omitted from the sample, so hits are more common in it than they were.
KDM5B inh: inhibitors of human KDM5B histone demethylase. Q9UGL1. KDM5B demethylase, FDH-coupled NADH fluorescence (FDH is formaldehyde dehydrogenase). Potency, µM (top dose mostly 57.7 µM), actives largely listed as inhibitors. hit rate 2.6% among 220,000. AID 1347165; active means well fitted inhibition curve with a large enough effect; further: 0% is about no effect; nearly all actives have a fitted effect of over 70% in size
Target sequence (Q9UGL1 whole entry, looked up): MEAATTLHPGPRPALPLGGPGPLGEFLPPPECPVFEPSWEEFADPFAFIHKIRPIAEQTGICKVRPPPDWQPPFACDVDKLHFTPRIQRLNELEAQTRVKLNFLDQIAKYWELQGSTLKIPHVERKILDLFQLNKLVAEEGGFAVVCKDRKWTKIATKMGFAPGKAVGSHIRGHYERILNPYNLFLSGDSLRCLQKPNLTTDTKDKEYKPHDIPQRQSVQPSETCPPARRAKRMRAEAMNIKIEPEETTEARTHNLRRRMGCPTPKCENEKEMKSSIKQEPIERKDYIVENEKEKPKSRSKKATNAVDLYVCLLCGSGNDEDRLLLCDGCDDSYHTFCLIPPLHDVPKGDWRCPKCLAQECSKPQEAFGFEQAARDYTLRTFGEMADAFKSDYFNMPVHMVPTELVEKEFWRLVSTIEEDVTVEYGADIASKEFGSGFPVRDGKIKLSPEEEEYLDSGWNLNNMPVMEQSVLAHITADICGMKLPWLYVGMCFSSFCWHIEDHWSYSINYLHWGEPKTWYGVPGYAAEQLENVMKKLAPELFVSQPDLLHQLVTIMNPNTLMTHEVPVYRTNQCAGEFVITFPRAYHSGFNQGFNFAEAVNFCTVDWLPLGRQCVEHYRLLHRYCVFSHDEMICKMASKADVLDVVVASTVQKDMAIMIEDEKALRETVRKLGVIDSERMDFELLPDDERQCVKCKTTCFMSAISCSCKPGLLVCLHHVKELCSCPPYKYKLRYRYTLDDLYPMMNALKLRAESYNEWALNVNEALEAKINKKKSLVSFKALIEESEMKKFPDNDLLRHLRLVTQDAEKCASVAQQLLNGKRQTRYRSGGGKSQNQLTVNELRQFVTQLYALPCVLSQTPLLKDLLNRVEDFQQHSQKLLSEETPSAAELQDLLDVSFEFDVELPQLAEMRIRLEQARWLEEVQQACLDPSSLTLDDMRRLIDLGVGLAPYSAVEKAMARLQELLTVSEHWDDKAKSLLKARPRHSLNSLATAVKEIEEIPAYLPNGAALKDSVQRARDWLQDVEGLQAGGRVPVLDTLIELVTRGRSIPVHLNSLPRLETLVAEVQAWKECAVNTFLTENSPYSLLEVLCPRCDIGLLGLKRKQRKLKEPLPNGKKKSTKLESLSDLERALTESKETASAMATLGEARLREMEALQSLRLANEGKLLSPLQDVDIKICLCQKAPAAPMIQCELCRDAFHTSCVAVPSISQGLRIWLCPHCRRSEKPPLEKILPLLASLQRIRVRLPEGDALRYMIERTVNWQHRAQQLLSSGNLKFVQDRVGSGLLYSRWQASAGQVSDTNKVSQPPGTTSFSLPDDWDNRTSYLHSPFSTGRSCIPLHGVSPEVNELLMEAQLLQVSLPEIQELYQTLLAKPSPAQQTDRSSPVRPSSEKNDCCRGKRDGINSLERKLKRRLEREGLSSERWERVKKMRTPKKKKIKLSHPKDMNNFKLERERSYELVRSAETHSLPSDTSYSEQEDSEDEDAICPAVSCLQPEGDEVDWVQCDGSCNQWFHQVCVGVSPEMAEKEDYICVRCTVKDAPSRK
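KDM5BΔAP (200 nM final) in 50 mM HEPES pH 7.5, 0.01% Tween-20 was preincubated 10 min at RT with compound over a concentration range. Substrate mix (H3K4me3 12.5 µM, α-KG 25 µM, Fe²⁺, ascorbate, NAD⁺, FDH) was added, and NADH fluorescence change over 30 min gave dose-response curves.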
Starred values were filed as active, the others as inactive; i = inactive. Potency means the concentration at half of the fitted maximal effect.

SMILES | KDM5B inh
Cc1cccc(C)c1-c1nc(C(=O)NCc2ccsc2)n2ccccc12 | 32µM*
COc1ccc(CNC(=O)c2cnn(-c3ccc(F)cc3)c2-n2cccc2)cc1 | i
COc1ccc(/C=C/C(=O)c2ccc(O)c(CCCl)c2)cc1C | i
O=C(NCC(=O)N1CCCCCC1)C1CCCN(S(=O)(=O)c2ccc(Cl)cc2)C1 (configuration not stated) | i
CCOc1ccc(C2Cn3nnc(-c4nc(-c5ccccc5F)no4)c3CO2)cc1 (configuration not stated) | i
Cc1cc(I)ccc1NC(=O)c1nn(C)c(=O)c2ccccc12 | i
Cc1cn2nc(-c3nc(C4CCCN(C(=O)c5cccs5)C4)no3)cc2c(=O)[nH]1 (configuration not stated) | i
COc1ccc(-c2cc(N3CCC(NC(=O)c4ccc(N(C)C)cc4)CC3)n[nH]2)cc1 | i
CC(NC(=O)c1ccco1)C(=O)Nc1nc(-c2cccc3ccccc23)cs1 (configuration not stated) | i
Cc1noc(C)c1-c1cc2c(c(-c3cccc(O)c3)c1)C(=O)N(C)C2 | i
Cc1ccc(CN2CCCCCCNC(=O)CC2c2ccccc2)s1 (configuration not stated) | i
COc1cc(/C=C(\C#N)C(=O)c2ccc(C)cc2)ccc1OCc1ccc(Cl)cc1Cl | i
Cc1nn2c(c1-c1ccccc1C(N)=O)N(CCCc1ccccc1)CCC2 | 32µM*
CCN(CC)c1ccc2nnc(CCC(=O)N3CCOCC3)n2n1 | i
Cc1ncsc1C(=O)NCc1ccc(N2CCCC2)nc1 | i
O=C(c1cc2ccccc2oc1=O)N(Cc1ccc(C(F)(F)F)cc1)C1CC1 | i
CCCc1cc(=O)n2nc(N(C)CC(=O)Nc3cc(Cl)ccc3C)sc2n1 | i
CN(Cc1cccnc1)C(=O)c1n[nH]c2c1CN(Cc1cccnc1)CC2 | 25µM*
Cc1cc(C)n(CCC(=O)NCc2cccnc2Oc2ccccc2F)n1 | i
Cc1cc(C(=O)N2CCN(c3ccccc3)CC2)c2ccccc2n1 | i
CCCNC(=O)CNC(=O)CCc1ncc(-c2ccc(C)cc2)o1 | i
O=C(c1ccncc1)N1CC2CCC(C1)N2Cc1ccc(-c2cccs2)cc1 | 79µM*
O=C(c1cc(-c2ccccc2)n[nH]1)N1CCc2c(nc(-c3ccc(F)cc3)[nH]c2=O)C1 | i
CCN(CC)c1cc(CCC(=O)NCCCN2CCOCC2)ccn1 | 25µM*
COc1ccc(C(CC(=O)NCc2ccco2)Sc2n[nH]c(-c3ccc(F)cc3)n2)cc1 (configuration not stated) | i
SMILES | KDM5B inh
COc1cc(CN2CCCC3(C2)CN(C)C(=O)O3)ccc1OCC(N)=O (configuration not stated) | i
COc1cccc(CNc2cc(Cl)nc3ccnn23)c1 | i
Fc1cc(Nc2ncc(-c3cccnc3)c3c2OCC3)cc(N2CCOCC2)c1 | 32µM*
Cc1c(-c2cccc(Cl)c2)nn2c1NC(=O)CC2C(=O)Nc1ccc2c(c1)OCO2 (configuration not stated) | i
CC(NC(=O)CCC1CCCO1)C1CCCO1 (configuration not stated) | i
CCNC(=S)NCC12CC3CC(CC(C3)C1)C2 | i
CN(C)C(=O)c1ccc2c(c1)NC(=O)CS2 | i
Cc1nnc(CN2CCOc3c(O)cc(-c4ccccc4C)cc3C2)s1 | i
CC(C)OCCCNc1ncnc2c1CN(C1CCCNCC1)C(=O)CN2C (configuration not stated) | i
COc1cc(CC(=O)NC2CCC(C)CC2)ccc1C (configuration not stated) | i
COc1ccc(C(=O)COC(=O)C2CC(=O)N(NC(=O)c3ccc(Cl)c(Cl)c3)C2)cc1 (configuration not stated) | i
O=C1CSC2(C(=O)Nc3ccccc32)N1c1ccc(Cl)cc1 (configuration not stated) | i
CCCC(C)c1c(-c2ccccc2)ncn1CCNC(C)=O (configuration not stated) | i
COCc1noc(CCNC(=O)c2cc(-c3ccccc3)on2)n1 | i
Cc1oc(-c2ccccc2)nc1Cn1ccn2nc3c(c2c1=O)CCCC3 | 28µM*
O=C(CN1CC(=O)NC1=O)NCc1ccc2[nH]c3c(c2c1)CCCCCC3 | 22µM*
CC(C)C(CNC(=O)c1cccc(CS(C)=O)c1)c1ccccc1 (configuration not stated) | i
COCCn1c(COc2ccccc2-c2ccccc2)n[nH]c1=S | i
O=C1COc2ccc(-c3ccoc3)nc2CN1Cc1ccc(C(F)(F)F)cc1 | 35µM*
c1ccc(COc2ccc3cc[nH]c3c2)cc1 | i
COc1ccc(F)cc1S(=O)(=O)N1CCC(n2cnnc2C)CC1 | i
O=C(Nc1cccc(S(=O)(=O)N2CCCC2)c1)C1=COCCO1 | i
COc1ccc(N2C(=O)CSC23CCN(C(=O)c2ccccc2Br)CC3)cc1 | 35µM*
CCc1ccccc1NC(=O)CCl | i
O=C(NCC1CCCO1)c1ccc(COc2ccccc2)cc1 (configuration not stated) | i
SMILES | KDM5B inh
COc1ccc(C(=O)NCCCc2ccccc2)cc1 | i
Cc1noc(-c2cn(C3CCN(C(=O)COc4ccc(F)cc4)C3)nn2)n1 (configuration not stated) | i
c1ccc(-c2ccc3ncc(Nc4ccc5c(c4)OCCO5)n3n2)cc1 | i
NC(Cc1ccc(OC(F)(F)F)cc1)C(=O)O (configuration not stated) | i
CCOc1ccc(-n2ccn3c(SC(CC)C(=O)Nc4ccc(OC)cc4)nnc3c2=O)cc1 (configuration not stated) | i
CCC(Oc1ccccc1)C(=O)Nc1ccc(S(=O)(=O)NCC(=O)c2ccccc2)cc1 (configuration not stated) | i
O=C(Nc1ccccc1)N1C[C@@H]2C[C@H](C1)c1ccc(-c3cccc(C(F)(F)F)c3)c(=O)n1C2 | 32µM*
C/C=C/Cn1c(NCCO)nc2c1c(=O)[nH]c(=O)n2C | i
O=C(NCc1cccnc1)c1ccc(-c2ccccc2)cc1 | i
O=C(NC1CCCN(c2cc(-c3ccc(F)cc3)[nH]n2)C1)c1cccc(Cl)c1 (configuration not stated) | i
COc1cccc(CN2CCCOCCNC(=O)[C@@H]3CCCC[C@@H]32)c1 | i
COc1ccc(C(CNC(=O)c2ccc(Br)s2)N2CCCC2)cc1 (configuration not stated) | i
COc1cc(/C=C/C(=O)c2ccc(C(=O)O)s2)cc(OC)c1 | i
Cc1ccc(C(=O)N[C@H]2C[C@@H](c3nc(-c4ccc5c(c4)OCO5)no3)N(C)C2)cc1 | i
COC(=O)c1ccc(OCc2ccc(C#N)cc2)c(OC)c1 | i
Cc1nnnn1CC(=O)NCc1cccnc1N(C)CCc1ccccn1 | i
CN(Cc1ccc2c(c1)OCO2)C(=O)CCc1ncc(-c2ccc(F)cc2)o1 | i
COc1ccccc1CC(=O)N1CCCc2ncc(C(=O)N3CCC(OC)CC3)cc21 | i
Cc1ccc(CNC(=O)C2CCCN(S(=O)(=O)c3cc(-c4noc(C)n4)ccc3C)C2)cc1 (configuration not stated) | i
O=C(O)c1cc(-c2ccccc2F)on1 | i
Cc1nn(CC(=O)NCC2CCCO2)c(=O)c2nc(-c3ccccc3)sc12 (configuration not stated) | 32µM*
NC(=O)C1CCN(c2cc(-c3noc([C@@H]4CCCN4Cc4ccc(F)c(F)c4)n3)ccn2)CC1 | 25µM*
Cn1ccnc1-c1ccc(N2CCC(CO)(CCOc3ccccc3)CC2)nn1 | 28µM*
COc1ccccc1NC(=O)NCCN1CCNC1=O | i
CCNc1ncc(-c2nc3cc(S(=O)(=O)NC(C)C)ccc3n2C(C)C)cn1 | 28µM*
CCCCN(C)S(=O)(=O)N(C)Cc1ccc2c(c1)OCCO2 | i

From PubChem
